Laboratory results as given in PubChem BioAssay (NCI).
Where “and” joins values, the source holds several entries; their conditions need not be identical. Identical values can stand only once. Compounds without any hit were thinned out: in the full panel of roughly 83,000, 20% have a hit.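 Plates (96-well) were seeded with cells, treated with compound at one concentration, and incubated for 48 hours before percent growth was determined.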 Unmarked numbers belong to inactive results. Calls of active or inactive are those of the source. The calls were made as follows: active = growth percent below 10; inactive = the rest.

Experiments:
Assay in all cases: NCI-60 one-dose screen, 48 h (100 = growth as untreated, 0 = no growth, -100 = all killed)
Conditions in all cases: 10 µM unless noted
[1] = test system: HCT-15 colon
[2] = test system: HT29 colon
[3] = test system: SNB-75 CNS
[4] = test system: SNB-19 CNS
[5] = test system: U251 CNS
[6] = test system: PC-3 prostate
[7] = test system: SK-MEL-5 melanoma
[8] = test system: UACC-62 melanoma
[9] = test system: SK-MEL-28 melanoma
[10] = test system: LOX IMVI melanoma

| SMILES | growth [1] | growth [2] | growth [3] | growth [4] | growth [5] | growth [6] | growth [7] [%] | growth [8] | growth [9] | growth [10] |
| --- | --- | --- | --- | --- | --- | --- | --- | --- | --- | --- |
| N#Cc1c[nH]n2ccnc12 | 104% | 91.2% | 103% | 108% | 92.4% | 97.9% | 115 | 106% | 107% | – |
| COc1cc2c(cc1O)C(=O)CCCC2 | 95.3% | 97.2% | 89.3% | 101% | 96.8% | 87.6% | 102 | 106% | 111% | – |
| COc1ccc(CCNC(=S)NN)cc1OC | 123% | 104% | 106% | 127% | 105% | 101% | 103 | 115% | 114% | – |
| CSc1nc(N)c(N)c(N)n1 | 111% | 88.8% | 97.5% | 100% | 95.8% | 71.4% | 101 | 101% | 113% | – |
| CCCC(=O)Oc1ccc2ccccc2c1 | 109% | 103% | 105% | 101% | 95.5% | 73.1% | – | 100% | 114% | 101% |
| O=C1C2=C(Nc3cc(Cl)ccc3N2)OC1c1c[nH]c2ccc(COc3ccccc3)cc12 (stereo not drawn) | 82% | 86.4% | -2.61% (active) | 30.4% | 52.2% | 45.7% | – | 68.7% | 94% | 70.2% |
| O=C(O)COc1ccccc1F | 113% | 113% | 94.4% | 107% | 109% | 82.6% | – | 101% | 112% | – |
| CCOCCC(=O)O | 108% | 104% | 93.3% | 109% | 106% | 91.7% | – | 102% | 109% | 102% |
| Cc1ccc(S(=O)(=O)n2ccnc2)cc1 | 105% | 106% | 87.6% | 117% | 101% | 103% | 99.9 | 92.7% | 111% | – |
| COc1ccc(COC=O)cc1 | 107% | 104% | 102% | 114% | 100% | 99.9% | 104 | 104% | 111% | – |
| O=C(c1ccc(Cl)cc1)C1C(c2ccccc2)C1[N+](=O)[O-] (stereo not drawn) | 102% | 97.2% | 106% | 97.1% | 89.9% | 90.5% | – | 91.1% | 111% | 95.2% |
| CCN(CC)CCNC(=O)c1ccc(NCN2C(=O)NC(c3ccccc3)(c3ccccc3)C2=O)cc1 | 113% and 105% | 108% and 112% | 103% and 97.1% | 109% and 105% | 95.2% and 102% | 97.6% and 93% | – | 104% and 97% | 117% | 95.1% and 97.6% |
| COc1ccc(CCl)c(C)c1OC | 106% | 102% | 104% | 107% | 97.6% | 94.2% | – | 99.5% | 109% | 94.3% |
| Nc1ccccc1SC1CC(=O)N(c2ccc(I)cc2)C1=O (stereo not drawn) | 88.5% | 93.3% | 79.8% | 96% | 88.4% | 94.2% | – | 82.7% | 90.8% | 76.4% |
| N=c1sc2ccccc2n1CC(=O)O | 103% | 98% | 100% | 101% | 91.8% | 92.7% | – | 97.2% | 112% | 98.7% |
| O=P(O)(O)OC1C(OP(=O)(O)O)C(OP(=O)(O)O)C(OP(=O)(O)O)C(OP(=O)(O)O)C1OP(=O)(O)O.[Cu+2] (stereo not drawn) | 102% | 96.5% | 136% | 106% | 32.6% | 105% | – | 79.7% | 116% | – |
| COc1ccc(-n2[nH]c3c(cnc4ccccc43)c2=O)cc1 | 96.1% and 91.4% | 95.1% and 93.4% | 98.1% | 103% | 107% | 91.3% and 97.4% | – | 95.9% and 87.9% | 108% and 100% | 88% and 105% |
| NNC(=O)Nc1ccccc1 | 99.8% | 106% | 87.9% | 102% | 99.1% | 93.5% | – | 94.3% | 109% | 98.1% |
| O=C1c2ccccc2CN1c1ccccc1 | 107% | 82.4% | 102% | 88.9% | 101% | 116% | – | 85.9% | 120% | 113% |
| O=C(Nc1ccccc1)OCC(CN1CCCCC1)OC(=O)Nc1ccccc1 (stereo not drawn) | 84.9% and 99.5% | 69.6% and 87.2% | 56.4% and 80.6% | 90.9% and 92.8% | 67.7% and 91.1% | 75.5% | – | 80.7% and 101% | 91.5% and 105% | 76.7% and 95.2% |
| CCOC(=O)c1ccc(N2C(=O)C(Cl)(c3ccccc3)C2c2ccco2)cc1 (stereo not drawn) | 67% | 78.9% | 82.3% | 76.4% | 79.1% | 85.9% | – | 72.1% | 88.3% | 77% |
| CC(=O)c1cccc(OC(=O)c2ccccc2)c1 | 127% | 104% | 101% | 97.2% | 103% | 90.9% | 108 | 91.1% | 92.1% | – |
| O=C(O)C#Cc1ccc(Cl)cc1 | 103% | 98.1% | 85.6% | 99.8% | 93.8% | 92% | – | 95.7% | 107% | 91.5% |
| O=C(O)C1CSCN1 (stereo not drawn) | 109% and 96.3% | 104% | 109% and 73.5% | 105% and 94% | 104% and 97.6% | 99.4% and 112% | – | 105% and 96% | 117% and 114% | 108% and 102% |
| O=[N+]([O-])c1ccc(NC2CCCCC2)nc1 | 106% and 102% | 106% and 104% | 102% and 96.9% | 103% and 108% | 107% and 101% | 105% and 98% | – | 104% and 92.2% | 128% and 111% | 94% |
